LmPK inhibitor: blocks Leishmania mexicana pyruvate kinase activity | AID 1721 | 0.37% of 290,000 active | Potency, µM (highest dose often 57.5 µM), without a hit: at the top dose activity change, negative = inhibition, hits mostly inhibitors | purified LmPK, Kinase-Glo ATP luminescence, 1 h; further: potency means the concentration at half of the fitted maximal effect; on the % scale 0 is the no-effect control and ±100 the full control effect
Target sequence (Q27686 whole entry, looked up): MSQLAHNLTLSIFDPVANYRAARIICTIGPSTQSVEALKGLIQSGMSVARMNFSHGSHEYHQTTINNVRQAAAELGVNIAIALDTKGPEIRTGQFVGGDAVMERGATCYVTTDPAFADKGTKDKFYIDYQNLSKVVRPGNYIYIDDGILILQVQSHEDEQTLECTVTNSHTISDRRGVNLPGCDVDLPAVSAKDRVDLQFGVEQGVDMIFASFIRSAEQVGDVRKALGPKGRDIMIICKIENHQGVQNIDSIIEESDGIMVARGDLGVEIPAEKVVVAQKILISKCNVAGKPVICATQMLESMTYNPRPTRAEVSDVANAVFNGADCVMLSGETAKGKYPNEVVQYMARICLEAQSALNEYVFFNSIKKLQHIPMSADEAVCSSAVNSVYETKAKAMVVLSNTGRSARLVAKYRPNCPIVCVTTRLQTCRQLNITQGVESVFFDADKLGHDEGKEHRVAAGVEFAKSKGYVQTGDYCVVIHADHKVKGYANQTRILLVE
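Screened at intermediate enzyme activity to detect both inhibitors and activators: LmPK at 0.1 nM, with a 0.5 nM enzyme column as activation reference. PEP 0.5 mM, ADP 0.1 mM; ATP detected by luminescence after 1 h.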
CHX counter: counter-screen for Shiga toxin inhibitors: cycloheximide protein synthesis inhibition; cell reporter, cycloheximide protein synthesis inhibition counterscreen; max response, %; 12% of 300,000 active; AID 2314; in the data active means max response mostly above about 13%, no sharp cut-off; inactive means mostly below about 14%; further: read at 38.3 µM for the half of the compounds with a filed dose; 0% is about no effect
NS1 inh: influenza NS1 inhibition. Potency, µM (doses to about 46.1 µM), without a hit: at the top dose activity, positive = more growth. 0.4% of 270,000 active; calls by dose curve; further: potency means the concentration at half of the fitted maximal effect; actives are rising curves; nearly all actives have a fitted effect of over 50% in size
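S. cerevisiae expressing influenza A NS1, grown in glucose, washed, then diluted 1:100 into pH 6.0 -URA galactose medium with 23 nl compound. Growth recovery read as OD600; NS1-free strain serves as control.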
Giardia FBPA inh: Giardia lamblia aldolase inhibition; A8B2U2; purified Giardia FBPA; Potency, µM (highest dose often 59.6 µM), for inactives: at the highest dose activity, negative = inhibition, hits mostly inhibitors; 0.71% of 290,000 active; AID 2451; further: potency means the concentration at half of the fitted maximal effect; on the % scale 0 is the no-effect control and ±100 the full control effect; nearly all actives have a fitted effect of over 55% in size
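40 nM FBPA preincubated 10 min at RT with compound (up to 57.5 uM final), then substrate plus GAPDH/TPI/NAD/arsenate coupling and diaphorase/resazurin added. Fluorescence read after 20 min at RT, 525/598 nm.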
Shiga toxin inh: inhibitors of Shiga toxin in Vero cells; Vero cells, Shiga toxin protein synthesis inhibition reporter; inhibition, % at 38.7 µM; 9.2% of 290,000 active; AID 2315; in the data active means inhibition mostly above about 28%, no sharp cut-off; inactive means mostly below about 43%; further: 0% is about no effect
* hit, by the source's call; ? = inconclusive; nt = no result shown; [ ] = remark or other dose. The list is not random: actives were taken first. Their share in the collection is about 14%. Unless noted, the call rests on the fitted dose curve; in most records, active means well fitted curve in the direction sought with a large enough effect; inconclusive means small, poorly fitted or top-dose-only effect, or another doubt; inactive means no such curve, though single readings can be large; an effect the other way counts as inactive or inconclusive.

SMILES | LmPK inhibitor | CHX counter | NS1 inh | Giardia FBPA inh | Shiga toxin inh
O=C(NC(=S)Nc1ccc(Br)cc1)C1CCCCC1 | -9% | 9 | 2% | nt | -10
CS(=O)(=O)n1nc(-c2ccc(Cl)cc2)nc1N | -1% | 20* | 1% | -1% | 20*
CCN(CC)S(=O)(=O)c1cccc(C(=O)Nc2nc3cc4c(cc3s2)OCCO4)c1 | 14% | 9 | 11% | -1% | 19
CCOc1ccccc1Nc1nnc(SCC(=O)Nc2cccc(S(=O)(=O)NC3=NCCCCC3)c2)s1 | 3% | 5 | ? | 0% | 6
COc1ccc2nc(NC(=O)CC3Oc4ccccc4NC3=O)sc2c1 (stereo unspecified) | 11% | 9 | 5% | 0% | 29
CCC1=C(c2cc(OC)c(OC)c(OC)c2)C2(CCCC2)C(=O)O1 | 1% | -2 | -14% | 5% | -3
CN(C)C(=O)Oc1cccc(-c2cn3cc(Cl)ccc3n2)c1 | -4% | 43* | -11% | -14% | 58*
O=c1c(-c2ccc(F)c(F)c2)nc2cncnc2n1Cc1ccc(F)cc1 | nt | nt | nt | -9% | nt
Cc1ccc(NC(=O)/C=C2\NC(=O)CS2)cc1 | -2% | 45* | 1% | -10% | 62*
N/C(=N\OC(=O)Nc1ccccc1)c1ncc(C(F)(F)F)cc1Cl | -9% | 20* | -11% | -1% | 53*
COc1ccc(N2CCN(C(=O)c3cc4c(s3)-c3ccccc3OC4)CC2)cc1 | 0% | 1 | 3% | 7% | 26
NC(=Nc1ccccc1)Nc1ccccc1 | 3% | -2 | 2% | -10% | -11
COc1ccc(C2=NN3C(C2)c2ccccc2OC3c2cccs2)cc1 (stereo unspecified) | 1% | 59* | -8% | -4% | 63*
C/C(=N\NC(=O)c1n[nH]c2c1CCC2)c1ccco1 | 16µM* | 26* | -4% | 2% | 27
CCN(CC)S(=O)(=O)c1ccc(NCCc2ccccn2)nc1 | -4% | 7 | 11% | 3% | 21
CC(=O)N1CCOc2ccc(S(=O)(=O)N3CC(C)CC(C)C3)cc21 (stereo unspecified) | -1% | 2 | -3% | 29% | 23
O=C(NCc1ccccc1)C(=O)Nc1cccc(C(=O)O)c1 | -24% | 61* | 5% | 1% | 158*
CC1=NN(C(C#N)c2ccccc2C)C(c2ccccc2)C1 (stereo unspecified) | 3% | -1 | -5% | 12% | 26
CCN(C/C=C/C#CC(C)(C)C)Cc1cccc(OCc2cc(-c3ccsc3)cs2)c1 | nt | 26 | nt | -5% | 30*
COC(=O)c1cc(CSc2nc3ccccc3[nH]2)oc1C | -8% | 32* | -14% | -17% | 36*
CC(C)C(=O)NC(=S)Nc1sc2c(c1C(N)=O)CCCC2 | 4% | 25* | 20% | -8% | 36*
O=C(N/N=C/c1ccccc1C(=O)O)c1ccccc1Br | 0% | 7 | nt | 0% | 38
Nc1cccc(-c2cnc3ccccc3n2)c1 | -11% | 64* | 3% | 3% | 63*
Cc1cc(C)cc(N(C(=O)c2csnn2)C(C(=O)NC2CCCC2)c2ccccn2)c1 (stereo unspecified) | 4% | 1 | 8% | 1% | -16
Cc1ccccc1NC(=O)/C(C#N)=C\c1cccnc1 | 5% | -2 | 18% | 0% | -3
SMILES | LmPK inhibitor | CHX counter | NS1 inh | Giardia FBPA inh | Shiga toxin inh
CC(=O)N(C)c1ccc(NS(=O)(=O)Cc2ccccc2)cc1 | -2% | 27* | 10% | -4% | 63*
COc1cccc(C2(O)CC(C(F)(F)F)=NN2C(=O)c2ccccn2)c1 (stereo unspecified) | -2% | 38* | 0% | -8% | 65*
CSc1nc(C=Nc2ccccc2Cl)c(O)n1Cc1cccc(Cl)c1 | 11% | 8 | -3% | 2% | -5
CC(C)CC(NC(N)=O)C(=O)NCc1ccccc1Cl (stereo unspecified) | 11% | 35* | nt | 9% | 36
CC(C)c1nc(C(=O)N2CCc3c([nH]c4ccccc34)C2c2ccccn2)cs1 (stereo unspecified) | 0% | 9 | 4% | -10% | -1
O=C(CCc1ccccc1)N=C1SC2CS(=O)(=O)CC2N1c1ccccc1F (stereo unspecified) | -2% | -1 | -2% | nt | 16
O=C(N/N=C/c1cccs1)c1ccccn1 | ? | 33* | -15% | -3% | 111*
O=C(NCCN1CCOCC1)c1cc2ccccc2oc1=O | -1% | 13 | -1% | 2% | 35*
COc1ccc(CCN2CC(C(=O)N(C)Cc3ccc(C)o3)CCC2=O)cc1 (stereo unspecified) | 0% | 38* | -3% | 0% | 74*
COCCn1c(=O)c(-c2ccc(Cl)cc2)nc2cnc(N(C)C)nc21 | nt | nt | nt | 7% | nt
COc1ccc(-n2cc(CNCCc3cnc[nH]3)c(-c3cccc(F)c3)n2)cc1 | 3% | 41* | -71% | 21% | 67
O=S(=O)(O)c1cc(OS(=O)(=O)c2ccccc2)cc2ccccc12 | -2% | 3 | ? | 26% | 1
NS(=O)(=O)c1ccc(NC(=S)NC2CCCCCC2)cc1 | 3% | -2 | -3% | ? | 11
Cc1cc(O)cc(=O)n1Cc1ccco1 | -5% | -2 | 9% | -3% | -18
CCCOC(=O)c1ccc(NC(=O)CCC(=O)OCC)cc1 | 1% | 29* | -89% | 0% | 79*
Cc1ccc(O)c(NS(=O)(=O)c2cccc3nsnc23)c1 | -1% | 14* | -3% | -8% | -4
COc1ccc(C(=O)COC(=O)CCc2ccccc2)cc1 | 8% | 6 | -2% | -3% | -2
O=C(O)[C@H]1CC=CC[C@@H]1C(=O)Nc1cccc(O)c1 | nt | nt | 17% | nt | nt
C/C(=N\NC(=O)c1ccncc1)c1ccc(NC(=O)c2ccc(Cl)cc2)cc1 | 3% | 57* | 9% | 3% | 97*
O=C(NC(=S)NC1CCSC1=O)c1cccs1 (stereo unspecified) | -1% | 7 | 18% | -21% | 8
N#Cc1c(NC(=O)C(F)(F)F)sc2c3c(=O)c4ccccc4c(=O)c=3oc3ccccc3c12 | nt | nt | -2% | nt | nt
O=C(OC1CCN(c2ncc(C(F)(F)F)cc2Cl)CC1)c1ccc(Cl)cc1 | -2% | -1 | -2% | 3% | -6
CC(=O)Cc1nsc(Nc2ccc3c(c2)OCCO3)n1 | -10% | 82* | ? | 1% | 96*
COc1ccc(-c2cc(C(=O)Nc3ccccc3O)c3ccccc3n2)cc1OC | -3% | 12 | 16% | -6% | 10
Cc1cc(N/N=C/c2ccccc2O)nc(-c2ccccc2O)n1 | 1% | 25* | -11% | 0% | 46*
SMILES | LmPK inhibitor | CHX counter | NS1 inh | Giardia FBPA inh | Shiga toxin inh
O=C(NCc1ccco1)c1ccc(=O)[nH]n1 | -2% | -2 | 6% | -3% | -2
Clc1ccc2c(c1)[C@H]1OCC[C@H]1[C@@H](c1ccco1)N2 | ? | 25* | -4% | -28% | 66*
C1=Nc2ccccc2CN1c1ccccc1 | -8% | 65* | 33% | ? | 93*
COc1ccc(OCC(O)CNS(=O)(=O)c2cccs2)cc1 (stereo unspecified) | 5% | -1 | 1% | -2% | -9
Cn1c(C(=O)N/N=C/c2ccccc2)cc2ccccc21 | -4% | 21* | -15% | 5% | 44
C=CCn1cc(C(=O)N2CCN(c3ccccc3)CC2)c(=O)c2cc(S(=O)(=O)N3CCCC3)ccc21 | -6% | -8 | 1% | nt | -13

Bioassay records (PubChem)
